Vaccinia Venus: qHTS for Stage-Specific Inhibitors of Vaccinia Orthopoxvirus: Venus Reporter Primary qHTS; Potency, µM (doses to about 36.5 µM), for the others: at the top dose activity change, negative = inhibition, actives largely listed as inhibitors; hit rate 0.46% among 330,000; AID 720580, 2013; Vaccinia virus Venus reporter expression, fluorescence; calls by dose curve; tested in A549 cells; also: potency is read from the fitted curve at half-maximal effect; nearly all actives have a fitted effect of over 30% in size
Vaccinia mCherry: qHTS for Stage-Specific Inhibitors of Vaccinia Orthopoxvirus: mCherry Reporter Primary qHTS | Vaccinia virus mCherry reporter infection, fluorescence | Potency, µM (doses to about 36.5 µM), for inactives: at the highest dose activity change, negative = inhibition, usual class: inhibitors | hit rate 0.63% among 310,000 | AID 720579, 2013; calls by dose curve; tested in A549 cells; also: potency is read from the fitted curve at half-maximal effect; nearly all actives have a fitted effect of over 35% in size
MARV entry inh: qHTS for inhibitors of binding or entry into cells for Marburg Virus | Potency, µM (top dose mostly 37.8 µM), for inactives: at the highest dose activity change, negative = inhibition, most hits filed as inhibitors | AID 540276, 2011 | Marburg virus pseudotyped entry inhibition, cell reporter | hit rate 1.8% among 300,000; calls by dose curve; tested in HEK293 cells; also: potency is read from the fitted curve at half-maximal effect
FMDV antiviral: High Throughput Screening for Foot and Mouth Disease Virus Antivirals; Potency, µM (top dose mostly 57.9 µM), inactives show top-dose activity change, negative = inhibition, usual class: inhibitors; hit rate 1.2% among 410,000; FMDV antiviral cell-based qHTS; calls by dose curve; tested in HEK293T cells; also: read-out not given here; potency is read from the fitted curve at half-maximal effect; nearly all actives have a fitted effect of over 45% in size
Lassa entry inh: qHTS for Inhibitors of binding or entry into cells for Lassa Virus | Lassa virus pseudotype entry inhibition, cell reporter | Potency, µM (highest dose often 37.9 µM), inactives show top-dose activity change, negative = inhibition, actives largely listed as inhibitors | hit rate 1.2% among 300,000 | AID 540256, 2011; calls by dose curve; tested in HEK293 cells; also: potency is read from the fitted curve at half-maximal effect; nearly all actives have a fitted effect of over 50% in size
HCMV inh: qHTS Assay for inhibitors of the human cytomegalovirus (HCMV); AID 1259415, 2018; activity change, negative = inhibition, % at 57.5 µM; HFF cells, HCMV-luciferase reporter, 72 h; hits give low values; hit rate 4.5% among 410,000; in the data active = activity change below about -60%; inconclusive = no clear call, values can overlap the other calls; inactive = above about -39%
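Inhibition of viral replication was scored as loss of reporter luminescence in HFFs infected with HCMV-luciferase (MOI 1 PFU/cell) for 72 h; compounds tested at 2 doses, normalized to buffer and Salinomycin controls.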
Starred values were filed as active, the others as inactive; i = inactive; ? = inconclusive; / = no result given; + = active, no number; [ ] = another dose, or the depositor's remark. Only some compounds are listed: those with a hit (about 6.5% of all), similar ones and a draw of the others. % is scaled to controls: 0 for no effect and ±100 for the full control effect.

SMILES | Vaccinia Venus | Vaccinia mCherry | MARV entry inh | FMDV antiviral | Lassa entry inh | HCMV inh
CCc1cc2c(C)cc(C)cc2nc1SCC(=O)Nc1cc(C)on1 | -17% | i | 14%[46.1 µM] | -8% | ? | -4
O=C(O)[C@@H]1CC(=O)n2c(nc3ccccc32)S1 | / | / | 1% | / | / | /
c1nc(N2CCOCC2)c2c3c(sc2n1)CCCC3 | / | / | 4% | ? | 0% | -65*
CCOC1=C2[C@@H](CN(S(=O)(=O)c3ccccc3C)[C@H]2c2ccc(Cl)cc2)[C@H]2C(=O)NC(=O)[C@H]2C1 | 10% | 5% | / | -16% | / | -76*
CC(=O)c1cccc(NC(=O)c2ccc(N(Cc3ccccc3)S(C)(=O)=O)cc2)c1 | / | / | -23% | 32µM* | 1% | 6
Cc1nc2ccc(C(=O)OC(C)C(=O)c3c(C)[nH]c4ccccc34)cc2nc1C (configuration not stated) | 13% | -18% | / | / | / | /
COc1ccc(/C=C2\N=C(SC)N(c3ccccc3OC)C2=O)cc1 | / | / | / | ? | / | -96*
COc1ccc(CCNC(=O)CN(C2CCCCC2)S(C)(=O)=O)cc1OC | -18% | i | 4% | / | 7% | -4
O=C(CN1C(=O)CC(c2ccco2)Sc2ccccc21)Nc1ccc(OC(F)(F)F)cc1 (configuration not stated) | 8% | 6% | 18%[46.1 µM] | -8% | / | 11
COc1cc2c[n+](C)c3c4ccccc4ccc3c2cc1OC | -11% | -14% | -6% | 8% | 26% | -82*
Cc1ccccc1CNc1ncnc2c1ncn2C1OC(CO)C(O)C1O (configuration not stated) | / | / | ? | / | 16% | /
COc1ccc(CNC(=O)Cn2nc(N3CCN(c4ccccc4)CC3)ccc2=O)c(OC)c1 | 0% | -8% | / | -20% | -6%[46.1 µM] | -31
O=C(Nc1c(F)cccc1F)c1ccc2c(c1)CCN2S(=O)(=O)c1ccccc1 | -25% | -13% | -25%[46.1 µM] | 0.32µM* | ? | -32
COCC(=O)Nc1cc(Cl)ccc1C | 0% | -11% | 16%[46.1 µM] | -18% | 16% | -31
NC(=O)C12NC(Cc3ccccc31)c1ccccc12 (configuration not stated) | / | / | / | / | / | 24
CCOC(=O)c1cccc(NC(=O)NCc2ccc3c(c2)CCN3C(=O)c2ccccc2)c1 | ? | ? | / | 40µM* | ? | ?
C=CCn1c(-c2ccc(OC)c(OC)c2)cs/c1=N\c1ccccn1 | -11% | i | -14% | ? | 1% | 30
Cc1cc(C)nc(NC(N)=NCCc2c[nH]c3ccccc23)n1 | ? | ? | ? | -20% | -17%[46.1 µM] | -97*
Oc1ccccc1C=NNC(=S)Nc1ccc(F)cc1 | ? | 5.6µM* | ? | 34% | ? | -83*
Cc1cc(Cl)ccc1C(=O)C1CCCN(C2CCSCC2)C1 (configuration not stated) | -17% | ? | 10µM* | -3% | ? | ?
O=C1CN(S(=O)(=O)Cc2ccccc2)C[C@@H]2[C@H](c3ccc(Br)cc3)[C@@H](CO)N12 | / | / | / | / | / | 7
COc1ccc(CCNC(=O)C(=O)NCC2OCCCN2S(=O)(=O)c2cc(C)ccc2C)cc1 (configuration not stated) | -18% | -25% | -29% | ? | -11% | -67*
Cn1c(N2CCN(C(=O)NC34CC5CC(CC(C5)C3)C4)CC2)nc2ccccc21 | / | / | 10% | -17% | -2% | -19
COCC(=O)N1CC(=O)N2[C@@H](CO)[C@@H](c3ccc(Br)cc3)[C@@H]2C1 | / | / | / | / | / | -20
CCN(CC(=O)Nc1ccccc1C(F)(F)F)C(=O)c1ccccc1Cc1ccccc1 | -15% | i | ? | -6% | 11µM* | 1

Bioassay records from PubChem.
